Results published in the supplement of paper PMC9492666.
Counter-ions that a name gives are not always drawn.

Tests used:
HCC1937 = assay: relative cell viability, compound + RSL3, vs DMSO (fraction of DMSO control); higher = less growth inhibition; details: 72 h
MDA-MB-231 = assay: as above; details: 72 h
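Further: breast cancer cell viability read out with the CCK-8 kit after co-treatment of each compound with the ferroptosis inducer RSL3.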

SMILES | relative cell viability (HCC1937) | relative cell viability (MDA-MB-231)
C=C[C@H]1CN2CC[C@H]1C[C@@H]2[C@@H](O)c1ccnc2ccc(OC)cc12 [Quinidine sulfate] + COC(=O)c1ccc([C@H]2c3[nH]c4ccccc4c3C[C@H](C(=O)OC)N2C(=O)CCl)cc1 [RSL3] | 0.439 | 0.673
COc1ccc(C2(CNC(=O)c3ccc(NC(=O)c4ccco4)cc3)CCOCC2)cc1 + COC(=O)c1ccc([C@H]2c3[nH]c4ccccc4c3C[C@H](C(=O)OC)N2C(=O)CCl)cc1 [RSL3] | 0.441 | 0.49
CCCc1cc(-c2nc(-c3ccc(C)cc3)cs2)ccn1 [Fatostatin] + COC(=O)c1ccc([C@H]2c3[nH]c4ccccc4c3C[C@H](C(=O)OC)N2C(=O)CCl)cc1 [RSL3] | 0.269 | 0.715
COP(=O)(OC)OC(c1ccc(Cl)cc1)P(=O)(OC)OC (centres undefined) [Mifobate] + COC(=O)c1ccc([C@H]2c3[nH]c4ccccc4c3C[C@H](C(=O)OC)N2C(=O)CCl)cc1 [RSL3] | 0.632 | 0.669
CN(C)c1cccc(-c2c3c(=O)n(-c4ccccc4Cl)[nH]c3cc(=O)n2C)c1 + COC(=O)c1ccc([C@H]2c3[nH]c4ccccc4c3C[C@H](C(=O)OC)N2C(=O)CCl)cc1 [RSL3] | 0.433 | 0.579
CN(C)C(=N)NC(=N)N [Metformin] + COC(=O)c1ccc([C@H]2c3[nH]c4ccccc4c3C[C@H](C(=O)OC)N2C(=O)CCl)cc1 [RSL3] | 0.335 | 0.542
NC(N)=N/N=C/c1cccc(Cl)c1Cl [Raphin1 acetate] + COC(=O)c1ccc([C@H]2c3[nH]c4ccccc4c3C[C@H](C(=O)OC)N2C(=O)CCl)cc1 [RSL3] | 0.38 | 0.603
